Columns and labels:
Conditions in all cases: treatment time: 24 h
A549-ACTB-RAB5A = assay: phenotypically active (imaging signature differs from DMSO and reproducible) at any of 0.3-9 uM (binary (1 = active, 0 = inactive)); higher = active
How it was run: (§1)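 Two criteria together defined phenotypic activity: deviation and reproducibility. Deviation meant ≥3 of 4 wells beyond the 95th percentile of Euclidean distances in solvent control wells, and reproducibility meant a median replicate Pearson correlation above the 95th percentile of non-replicates. Wells had been treated for 24 h at 0.3, 1, 3 or 9 µM in fifteen gene-edited A549, HepG2 and WPMY1 reporter lines before live imaging.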

A549-CANX-COX4 = assay: as above
How it was run: as §1

A549-GM130-SQSTM1 = assay: as above
How it was run: as §1

A549-TP53BP1-CLTA = assay: as above
How it was run: as §1

A549-TUBA1B-RELA = assay: as above
How it was run: as §1

HepG2-ACTB-RAB5A = assay: as above
How it was run: as §1

HepG2-CANX-COX4 = assay: as above
How it was run: as §1

HepG2-GM130-SQSTM1 = assay: as above
How it was run: as §1

HepG2-TP53BP1-CLTA = assay: as above
How it was run: as §1

HepG2-TUBA1B-RELA = assay: as above
How it was run: as §1

WPMY1-ACTB-RAB5A [1] = assay: as above
How it was run: as §1

WPMY1-CANX-COX4 = assay: as above
How it was run: as §1

WPMY1-GM130-SQSTM1 [2] = assay: as above
How it was run: as §1

WPMY1-TP53BP1-CLTA = assay: as above
How it was run: as §1

WPMY1-TUBA1B-RELA = assay: as above
How it was run: as §1

WPMY1-GM130-SQSTM1 [3] = assay: lowest phenotypically active concentration; higher = less potent
How it was run: as §1

WPMY1-ACTB-RAB5A [4] = assay: as above
How it was run: as §1

O=C(Nc1ccccc1)N1CCC(Cc2cnc3ccccc3c2)CC1
phenotypically active (A549-ACTB-RAB5A): 0 (inactive)
phenotypically active (A549-CANX-COX4): 0 (inactive)
phenotypically active (A549-GM130-SQSTM1): 0 (inactive)
phenotypically active (A549-TP53BP1-CLTA): 0 (inactive)
phenotypically active (A549-TUBA1B-RELA): 0 (inactive)
phenotypically active (HepG2-ACTB-RAB5A): 0 (inactive)
phenotypically active (HepG2-CANX-COX4): 0 (inactive)
phenotypically active (HepG2-GM130-SQSTM1): 0 (inactive)
phenotypically active (HepG2-TP53BP1-CLTA): 1 (active)
phenotypically active (HepG2-TUBA1B-RELA): 1 (active)
phenotypically active (WPMY1-ACTB-RAB5A [1]): 0 (inactive)
phenotypically active (WPMY1-CANX-COX4): 0 (inactive)
phenotypically active (WPMY1-GM130-SQSTM1 [2]): 0 (inactive)
phenotypically active (WPMY1-TP53BP1-CLTA): 0 (inactive)
phenotypically active (WPMY1-TUBA1B-RELA): 0 (inactive)

COC(=O)C1=C(C)NC(C)=C(C(=O)OCCN(C)Cc2ccccc2)C1c1cccc([N+](=O)[O-])c1 (stereo not given) [nicardipine]
lowest phenotypically active concentration (WPMY1-GM130-SQSTM1 [3]): 9 µM
phenotypically active (A549-ACTB-RAB5A): 0 (inactive)
phenotypically active (A549-CANX-COX4): 0 (inactive)
phenotypically active (A549-GM130-SQSTM1): 0 (inactive)
phenotypically active (A549-TP53BP1-CLTA): 0 (inactive)
phenotypically active (A549-TUBA1B-RELA): 0 (inactive)
phenotypically active (HepG2-ACTB-RAB5A): 0 (inactive)
phenotypically active (HepG2-CANX-COX4): 0 (inactive)
phenotypically active (HepG2-GM130-SQSTM1): 0 (inactive)
phenotypically active (HepG2-TP53BP1-CLTA): 0 (inactive)
phenotypically active (HepG2-TUBA1B-RELA): 0 (inactive)
phenotypically active (WPMY1-ACTB-RAB5A [1]): 0 (inactive)
phenotypically active (WPMY1-CANX-COX4): 0 (inactive)
phenotypically active (WPMY1-GM130-SQSTM1 [2]): 1 (active)
phenotypically active (WPMY1-TP53BP1-CLTA): 0 (inactive)
phenotypically active (WPMY1-TUBA1B-RELA): 0 (inactive)

CCCCc1c(O)n(-c2ccccc2)n(-c2ccccc2)c1=O [phenylbutazone]
lowest phenotypically active concentration (WPMY1-GM130-SQSTM1 [3]): ≤ 0.3 µM
phenotypically active (A549-ACTB-RAB5A): 0 (inactive)
phenotypically active (A549-CANX-COX4): 0 (inactive)
phenotypically active (A549-GM130-SQSTM1): 0 (inactive)
phenotypically active (A549-TP53BP1-CLTA): 0 (inactive)
phenotypically active (A549-TUBA1B-RELA): 0 (inactive)
phenotypically active (HepG2-ACTB-RAB5A): 0 (inactive)
phenotypically active (HepG2-CANX-COX4): 0 (inactive)
phenotypically active (HepG2-GM130-SQSTM1): 0 (inactive)
phenotypically active (HepG2-TP53BP1-CLTA): 0 (inactive)
phenotypically active (HepG2-TUBA1B-RELA): 0 (inactive)
phenotypically active (WPMY1-ACTB-RAB5A [1]): 0 (inactive)
phenotypically active (WPMY1-CANX-COX4): 0 (inactive)
phenotypically active (WPMY1-GM130-SQSTM1 [2]): 1 (active)
phenotypically active (WPMY1-TP53BP1-CLTA): 0 (inactive)
phenotypically active (WPMY1-TUBA1B-RELA): 0 (inactive)

O=C1C=C(O)C(=O)c2ccccc21 [2-Hydroxy-[1,4]naphthoquinone]
lowest phenotypically active concentration (WPMY1-GM130-SQSTM1 [3]): ≤ 0.3 µM
phenotypically active (A549-ACTB-RAB5A): 0 (inactive)
phenotypically active (A549-CANX-COX4): 0 (inactive)
phenotypically active (A549-GM130-SQSTM1): 0 (inactive)
phenotypically active (A549-TP53BP1-CLTA): 0 (inactive)
phenotypically active (A549-TUBA1B-RELA): 0 (inactive)
phenotypically active (HepG2-ACTB-RAB5A): 0 (inactive)
phenotypically active (HepG2-CANX-COX4): 0 (inactive)
phenotypically active (HepG2-GM130-SQSTM1): 0 (inactive)
phenotypically active (HepG2-TP53BP1-CLTA): 0 (inactive)
phenotypically active (HepG2-TUBA1B-RELA): 0 (inactive)
phenotypically active (WPMY1-ACTB-RAB5A [1]): 0 (inactive)
phenotypically active (WPMY1-CANX-COX4): 0 (inactive)
phenotypically active (WPMY1-GM130-SQSTM1 [2]): 1 (active)
phenotypically active (WPMY1-TP53BP1-CLTA): 0 (inactive)
phenotypically active (WPMY1-TUBA1B-RELA): 0 (inactive)

COc1ccnc(CS(=O)c2nc3cc(OC(F)F)ccc3[nH]2)c1OC (stereo not given) [pantoprazole]
lowest phenotypically active concentration (WPMY1-ACTB-RAB5A [4]): ≤ 0.3 µM
phenotypically active (A549-ACTB-RAB5A): 0 (inactive)
phenotypically active (A549-CANX-COX4): 0 (inactive)
phenotypically active (A549-GM130-SQSTM1): 0 (inactive)
phenotypically active (A549-TP53BP1-CLTA): 0 (inactive)
phenotypically active (A549-TUBA1B-RELA): 0 (inactive)
phenotypically active (HepG2-ACTB-RAB5A): 0 (inactive)
phenotypically active (HepG2-CANX-COX4): 0 (inactive)
phenotypically active (HepG2-GM130-SQSTM1): 0 (inactive)
phenotypically active (HepG2-TP53BP1-CLTA): 0 (inactive)
phenotypically active (HepG2-TUBA1B-RELA): 0 (inactive)
phenotypically active (WPMY1-ACTB-RAB5A [1]): 1 (active)
phenotypically active (WPMY1-CANX-COX4): 0 (inactive)
phenotypically active (WPMY1-GM130-SQSTM1 [2]): 0 (inactive)
phenotypically active (WPMY1-TP53BP1-CLTA): 0 (inactive)
phenotypically active (WPMY1-TUBA1B-RELA): 0 (inactive)

CC(C)C[C@H](NC(=O)OCC1c2ccccc2-c2ccccc21)C(=O)O
lowest phenotypically active concentration (WPMY1-ACTB-RAB5A [4]): 9 µM
phenotypically active (A549-ACTB-RAB5A): 0 (inactive)
phenotypically active (A549-CANX-COX4): 0 (inactive)
phenotypically active (A549-GM130-SQSTM1): 0 (inactive)
phenotypically active (A549-TP53BP1-CLTA): 0 (inactive)
phenotypically active (A549-TUBA1B-RELA): 0 (inactive)
phenotypically active (HepG2-ACTB-RAB5A): 0 (inactive)
phenotypically active (HepG2-CANX-COX4): 0 (inactive)
phenotypically active (HepG2-GM130-SQSTM1): 0 (inactive)
phenotypically active (HepG2-TP53BP1-CLTA): 0 (inactive)
phenotypically active (HepG2-TUBA1B-RELA): 0 (inactive)
phenotypically active (WPMY1-ACTB-RAB5A [1]): 1 (active)
phenotypically active (WPMY1-CANX-COX4): 0 (inactive)
phenotypically active (WPMY1-GM130-SQSTM1 [2]): 0 (inactive)
phenotypically active (WPMY1-TP53BP1-CLTA): 0 (inactive)
phenotypically active (WPMY1-TUBA1B-RELA): 0 (inactive)
